Source: PubChem BioAssay (National Center for Advancing Translational Sciences (NCATS))
A selection: hits, their analogues and other compounds. The true share with any hit is near 11%.
Tau fibril FP – qHTS for Inhibitors of Tau Fibril Formation, Fluorescence Polarization; 0.39% of 280,000 active; K18 P301L tau heparin fibrillization, Alexa594 FP, 6 h; AID 1468, 2008; Microtubule-associated protein tau (Homo sapiens), P10636; Potency, µM (titrated, usually from 57.7 µM), actives largely listed as inhibitors; also: nearly all actives have a fitted effect of over 55% in size
Target sequence (P10636 561-689 P618L limits assumed): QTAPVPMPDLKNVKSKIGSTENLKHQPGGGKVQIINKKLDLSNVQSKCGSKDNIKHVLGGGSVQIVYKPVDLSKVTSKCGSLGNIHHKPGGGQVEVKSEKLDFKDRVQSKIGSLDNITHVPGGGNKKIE
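Compound effects on tau fibrillization are measured by Alexa 594 fluorescence polarization (ex 555, em 632 nm). K18 P301L tau is used at 15 uM with 0.24 uM labeled tracer, and 20 uM heparin induces aggregation over 6 hr at 37 C.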
Sfp PPTase inh – qHTS Assay for Inhibitors of Bacillus subtilis Sfp phosphopantetheinyl transferase (PPTase) | 4'-phosphopantetheinyl transferase ffp (Bacillus subtilis), Q9F4F7 | Biochemical Sfp PPTase activity, qHTS | Potency, µM, hits mostly inhibitors | 3.5% of 310,000 active | AID 1490, 2009;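 also: the enzyme is Sfp with the accession as filed and its product quenches rhodamine fluorescence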
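Reaction rates are the 30-min fluorescence difference (ex 525, em 598 nm) in wells containing 15 nM Sfp, 5 uM rhodamine-CoA and 12.5 uM BHQ-2-YbbR at pH 7.6 with 10 mM MgCl2.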
Coupling enz – qHTS Assay for Inhibitors of Fructose-1,6-bisphosphate Aldolase from Giardia Lamblia: Coupling assay counterscreen; coupling enzyme system counterscreen, AmpLite Red fluorescence; 0.67% of 290,000 active; activity change, negative = inhibition, % at 58.2 µM, hits read low; in the data active = activity change below about -30%
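Final compound at 57.5 uM, incubated 10 min at RT with coupling enzyme reagent (glyceraldehyde-3-phosphate), then 20 min with substrate and AmpLite Red detection. Fluorescence read at 525/598 nm; tests interference with the coupling assay, not aldolase inhibition.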
G9a inh – qHTS Assay for Inhibitors of Histone Lysine Methyltransferase G9a; Histone-lysine N-methyltransferase EHMT2 (Homo sapiens), Q96KQ7; G9a H3K9 monomethylation, AlphaScreen, 2 h; Potency, µM (titrated, usually from 102 µM), most hits filed as inhibitors; 8.8% of 350,000 active; also: nearly all actives have a fitted effect of over 75% in size
Target sequence (Q96KQ7 913-1193 limits assumed): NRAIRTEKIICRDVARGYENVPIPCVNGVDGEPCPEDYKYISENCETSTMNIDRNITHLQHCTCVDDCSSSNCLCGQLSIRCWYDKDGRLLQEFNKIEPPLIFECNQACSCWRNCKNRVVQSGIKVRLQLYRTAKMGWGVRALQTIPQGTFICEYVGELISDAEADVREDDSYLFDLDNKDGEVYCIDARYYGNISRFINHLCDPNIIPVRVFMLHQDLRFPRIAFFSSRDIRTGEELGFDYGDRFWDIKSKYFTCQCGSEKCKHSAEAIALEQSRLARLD
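AlphaScreen read-out: biotin-H3K9 peptide (500 nM) methylation by 20 nM enzyme with 20 uM SAM, 2 h at room temperature after 15 min compound preincubation; anti-monomethyl H3K9 antibody plus donor/acceptor beads, 10 min dark.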
Tau fibril ThT – qHTS for Inhibitors of Tau Fibril Formation, Thioflavin T Binding | Microtubule-associated protein tau (Homo sapiens), P10636 | recombinant tau K18 P301L, heparin-induced fibrillization, ThT fluorescence | Potency, µM (top dose mostly 57.4 µM), usual class: inhibitors | 2.1% of 270,000 active | AID 1460, 2008; also: nearly all actives have a fitted effect of over 55% in size
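Heparin-induced fibrillization of the P301L-mutant K18 repeat-domain fragment of human tau was followed by ThT binding in quantitative high-throughput format.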
Tau fluor counter – Counterscreen qHTS for Inhibitors of Tau Fibril Formation, Fluorescence Polarization; 0.93% of 280,000 active; tau K18 P301L Alexa594 fluorescence, heparin fibrillization; AID 1463, 2008; Potency, µM (series often up to 57.7 µM); also: nearly all actives have a fitted effect of over 55% in size
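Human tau K18 P301L (15 uM unlabeled, 0.24 uM Alexa 594-labeled) in 100 mM sodium acetate pH 7 with 20 uM heparin, 6 hr at 37 C. ThT 30 uM added, 1 hr ambient; Alexa 594 FP and total fluorescence read at 555/632 nm.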
A number is an active result; [ ] = another dose, or the depositor's remark. Unless noted, calls follow the shape of the dose curve; as a rule, active = well fitted curve in the direction sought with a large enough effect; inconclusive = small, poorly fitted or top-dose-only effect, or another doubt; inactive = no such curve, though single readings can be large; an effect the other way counts as inactive or inconclusive.

How did CC(C)(C)N=C1C([N+](=O)[O-])=CC=C2C1=NC1(CCCCC1)N2O do in these assays?
Tau fibril FP: inactive; Sfp PPTase inh: inconclusive; Coupling enz: -46.0; G9a inh: 3.55µM; Tau fibril ThT: inactive; Tau fluor counter: inactive

How did CCOc1ccc(NC(=O)N(c2ccccc2)c2ccccc2)cc1 do in these assays?
Sfp PPTase inh: inactive; Coupling enz: inactive; G9a inh: inactive

Results for COc1cccc(/C=C/C(=O)c2ccc(NC3=NCCCS3)cc2)c1 ?
Tau fibril FP: inactive; Sfp PPTase inh: inactive; Coupling enz: inactive; G9a inh: 45µM; Tau fibril ThT: inactive; Tau fluor counter: inactive

What do the screens show for `COc1ccccc1/C=C/C=N/n1c(-c2ccccn2)n[nH]c1=S`?
Tau fibril FP: inactive; Sfp PPTase inh: inactive; Coupling enz: inactive; G9a inh: 1.58µM; Tau fibril ThT: inconclusive; Tau fluor counter: inactive

What do the screens show for `N#C/C(=N\Nc1ccc([N+](=O)[O-])cc1)C(=N)N1CCOCC1`?
Tau fibril FP: inactive; Sfp PPTase inh: inactive; Coupling enz: inactive; Tau fibril ThT: inconclusive; Tau fluor counter: inactive

How did Cc1cc(C)n(C(C)CC(=O)NCc2ccc(N(C)C)cc2)n1 (stereo not given) do in these assays?
Tau fibril FP: inactive; G9a inh: inconclusive; Tau fibril ThT: inactive; Tau fluor counter: inactive

Results for O=c1[nH]cccc1-c1nc2ccccc2n1Cc1cccc(Cl)c1 ?
Sfp PPTase inh: inactive; Coupling enz: inactive; G9a inh: inactive

Results for Cc1ccc(C2=Nn3c(COc4ccc(Cl)cc4)nnc3SC2CC(=O)O)cc1 (stereo not given) ?
Sfp PPTase inh: inactive; Coupling enz: inactive; G9a inh: 40µM

How did COc1cc(/C=C/c2nc3cc(Cl)ccc3c(=O)n2-c2cccc(C(F)(F)F)c2)cc(OC)c1OC do in these assays?
Tau fibril FP: inactive; G9a inh: inactive; Tau fibril ThT: inactive; Tau fluor counter: inactive

How did O=C1CC(N2CCN(c3ccccc3O)CC2)C(=O)N1Cc1ccccc1 (stereo not given) do in these assays?
Tau fibril FP: inactive; Sfp PPTase inh: inactive; Coupling enz: inactive; G9a inh: inactive; Tau fibril ThT: inactive; Tau fluor counter: inactive

How did Cc1cc2c(NC(=O)Nc3ccc(C(C)(C)C)cc3)cccc2nn1 do in these assays?
Tau fibril FP: 35.5µM; Sfp PPTase inh: inconclusive; Coupling enz: inactive; Tau fibril ThT: inactive; Tau fluor counter: 15.8µM[quencher]

How did CC(C)(C)NC(=O)CSc1nc2cccnc2n1C1CCCCC1 do in these assays?
Sfp PPTase inh: inactive; Coupling enz: inactive; G9a inh: inactive

How did CCc1ccc(/C=C2/SC(=S)N(CC(=O)Nc3nc4ccccc4s3)C2=O)cc1 do in these assays?
Tau fibril FP: inactive; Sfp PPTase inh: inactive; Coupling enz: inactive; G9a inh: inactive[0.501 µM]; Tau fibril ThT: inconclusive; Tau fluor counter: inconclusive

Results for COC(=O)C(=O)/C=C(\O)c1ccc(C)cc1 ?
Tau fibril FP: inconclusive; Sfp PPTase inh: inconclusive; Coupling enz: inactive; G9a inh: 2µM; Tau fibril ThT: 22µM; Tau fluor counter: inconclusive

Results for OCCN1CCN(CC(O)COc2ccc(Cl)cc2)CC1 (stereo not given) ?
Tau fibril FP: inactive; Sfp PPTase inh: inactive; Coupling enz: inactive; G9a inh: 50µM; Tau fibril ThT: inactive; Tau fluor counter: inactive

How did COCCCN(Cc1ccco1)C(=O)c1cc2c(s1)-c1ccccc1OC2 do in these assays?
Tau fibril FP: inactive; G9a inh: inactive; Tau fibril ThT: inconclusive; Tau fluor counter: inactive

What do the screens show for `Cc1cnc(NC(=O)C2CCC(C(C)(C)C)CC2)s1` (stereo not given)?
Sfp PPTase inh: inactive; Coupling enz: inactive; G9a inh: inactive

Results for CS[C@@H]1SC[C@H]2C(=O)N(C)C(C(C)C)C(=O)OC[C@@H](NC(=O)c3cnc4ccccc4n3)C(=O)N[C@@H](C)C(=O)N(C)[C@H]1C(=O)N(C)C(C(C)C)C(=O)OC[C@@H](NC(=O)c1cnc3ccccc3n1)C(=O)N[C@@H](C)C(=O)N2C (stereo not given in full) ?
Sfp PPTase inh: inactive; Coupling enz: inactive

What do the screens show for `COc1ccc(NC(=O)c2sc(=S)[nH]c2N)cc1`?
Tau fibril FP: inactive; Sfp PPTase inh: 56µM; Coupling enz: inactive; G9a inh: inconclusive; Tau fibril ThT: inconclusive; Tau fluor counter: inactive

How did CNC(=S)N1N=C(c2ccc(Br)cc2)CC1c1ccc(OC)cc1 (stereo not given) do in these assays?
Tau fibril FP: inactive; Sfp PPTase inh: 45µM; Coupling enz: inactive; G9a inh: 2.5µM; Tau fibril ThT: inactive; Tau fluor counter: inactive

What do the screens show for `Oc1c(C(c2ccc(Cl)cc2)N2CCCC2)cc(Cl)c2cccnc12` (stereo not given)?
Tau fibril FP: inactive; Sfp PPTase inh: inactive; Coupling enz: inactive; G9a inh: 25.1µM; Tau fibril ThT: inconclusive; Tau fluor counter: inactive

Results for CCc1ccc(N(CC)C(=O)Cn2c(=O)oc3ccccc32)cc1 ?
Tau fibril FP: inactive; G9a inh: inactive; Tau fibril ThT: inactive; Tau fluor counter: inactive

What do the screens show for `Cc1cccc(NNC(N)=S)c1`?
Tau fibril FP: inconclusive; Sfp PPTase inh: 14.1µM; Coupling enz: inactive; G9a inh: 39.8µM; Tau fibril ThT: inconclusive; Tau fluor counter: inactive

How did c1cc2c(cc1-c1csc(NNC3=NCCCCC3)n1)OCCO2 do in these assays?
Tau fibril FP: 28µM; Sfp PPTase inh: inactive; Coupling enz: inactive; G9a inh: 6.3µM; Tau fibril ThT: 25µM; Tau fluor counter: inconclusive

Results for O=C(Nc1ccccc1)Nc1cccc(C(F)(F)F)c1 ?
Tau fibril FP: inconclusive; Sfp PPTase inh: inactive; Coupling enz: inactive; G9a inh: inactive; Tau fibril ThT: inactive; Tau fluor counter: inactive

Results for CC(C)N1CCc2c(sc(NC(=O)c3nc4ccccc4s3)c2C(N)=O)C1 ?
Tau fibril FP: inactive; Sfp PPTase inh: inactive; Coupling enz: inactive; G9a inh: 45µM; Tau fibril ThT: inconclusive; Tau fluor counter: inactive

How did CN(C)c1cccc2cccc(N(C)C)c12 do in these assays?
Tau fibril FP: inconclusive; Sfp PPTase inh: inactive; Coupling enz: -35; Tau fibril ThT: inconclusive; Tau fluor counter: inactive

What do the screens show for `C=CCOC(=O)C1=C(C)NC(SCC)=C(C#N)C1c1ccc(Cl)cc1` (stereo not given)?
Tau fibril FP: inactive; Sfp PPTase inh: inactive; Coupling enz: inactive; Tau fibril ThT: inactive; Tau fluor counter: inconclusive

How did CCc1ccc(OCCCC(=O)Nc2ccc(N3CCOCC3)cc2)cc1 do in these assays?
Tau fibril FP: inactive; Sfp PPTase inh: inactive; Coupling enz: inactive; Tau fibril ThT: inconclusive; Tau fluor counter: inactive

What do the screens show for `COc1ccc(-c2cccc(NS(=O)(=O)c3cc(C)c(Cl)cc3C)c2)nn1`?
Tau fibril FP: inactive; G9a inh: inactive; Tau fibril ThT: inactive; Tau fluor counter: inconclusive
